Data taken from PubChem BioAssay.
The source made the active and inactive calls.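 Rule for the calls, unless noted: active = inhibition above 20% together with a positive visual image hit; inconclusive = visual image hit but inhibition not above 20%; inactive = no visual image hit.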

Assays:
[1] = inhibitors of TNFa-induced NFkB p65 translocation, primary screen, imaging, HUVEC, MLSMR starter and 10KST1 sets (AID 438); conditions: HUVEC TNFa-induced p65 nuclear translocation; cell count: measured here: nuclei count (cytotoxicity indicator), at 2.08 µM; inhibition: at 2 µM, stronger effect = higher value, 0% TNFa-plus-vehicle, 100% no-TNFa wells;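 note: compound added about 3h40 before a 20 min TNFalpha stimulation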;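 for inhibition: signal is the nuclear over cytoplasmic p65 intensity ratio per well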
[2] = inhibitors of mutant huntingtin aggregation, primary screen, imaging, exon1htt(103Q)mCFP cells, high-content imaging (AID 483;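 active = visual image review flags a hit and inhibition of aggregation exceeds 20%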;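 note: compound exposure lasted 3 days before fixation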;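 for nuclei count: percent of the per-plate median nuclei count of sample wells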); conditions: exon1htt(103Q)mCFP cell line, aggregate imaging, at 2 µM; inhibition of aggregation: stronger effect = higher value; nuclei count: measured here: cell count, toxicity
[3] = inhibitors of E-selectin induction by TNFa, primary screen, imaging, HUVEC, immunofluorescence, MLSMR starter and 10KST1 sets (AID 487;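 active = visually confirmed hit in the image check and inhibition above 20%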;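 for inhibition: signal is fraction of cell area covered by stained E-selectin grains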;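 for nuclei count: 100% = median nuclei count of all wells on the same plate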); conditions: HUVEC TNFalpha-induced E-selectin immunofluorescence imaging, at 2 µM; inhibition: stronger effect = higher value; nuclei count: measured here: cell number, toxicity
[4] = molecular target: Voltage-gated potassium channel subunit beta-2 (Rattus norvegicus) (UniProt P62483); assay: KvBeta enzyme negative modulators, primary screen, biochemical, NADPH fluorescence (AID 622;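 active = fluorescence slope higher than the sample average by over 3 SD, cut at about -0.22 in these data, passing the limit was not always enough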;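 note: slope of raw intensity against log time taken from 70 to 1610 s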); conditions: recombinant KvBeta, 4-cyanobenzaldehyde reduction, at 10 µM, stronger effect = higher value
Sequence of Voltage-gated potassium channel subunit beta-2 (Rattus norvegicus) (P62483 whole entry, looked up): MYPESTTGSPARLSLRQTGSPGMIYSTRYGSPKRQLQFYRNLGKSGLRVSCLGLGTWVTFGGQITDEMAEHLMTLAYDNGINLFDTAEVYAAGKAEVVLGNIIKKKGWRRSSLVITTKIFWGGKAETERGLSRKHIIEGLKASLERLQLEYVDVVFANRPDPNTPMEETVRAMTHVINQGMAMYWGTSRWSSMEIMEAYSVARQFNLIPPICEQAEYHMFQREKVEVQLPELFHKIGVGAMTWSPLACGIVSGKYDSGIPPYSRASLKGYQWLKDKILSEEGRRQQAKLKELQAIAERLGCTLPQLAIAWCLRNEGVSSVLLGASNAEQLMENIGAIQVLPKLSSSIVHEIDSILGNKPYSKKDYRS

[5] = molecular target: Voltage-gated potassium channel subunit beta-2 (Rattus norvegicus) (UniProt P62483); assay: KvBeta positive modulators, primary screen, biochemical, NADPH fluorescence (AID 623;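 active = NADPH fluorescence slope more negative than the mean of all samples by about 3 SD, 99.7% confidence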;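 note: fluorescence intensity change per second fitted from 20 to 320 s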); conditions: Recombinant KvBeta, NADPH fluorescence decrease slope, 10 min; at 10 µM; stronger effect = lower value
[6] = molecular target: Alpha-2C adrenergic receptor (Homo sapiens) (UniProt P18825); assay: modulators of alpha2C/GIRK thallium flux, primary screen, cell-based, HEK293 alpha2C/GIRK1/2 (AID 624;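 active = fluorescence slope after compound addition differing from the mean of all screened samples at 99.7% confidence, in either direction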;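 note: slope of fluorescence ratio to pre-addition baseline per second over 15 to 24 s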); conditions: thallium flux BTC fluorescence, at 10 µM, actives lie on both sides
Sequence of Alpha-2C adrenergic receptor (Homo sapiens) (P18825 whole entry, looked up): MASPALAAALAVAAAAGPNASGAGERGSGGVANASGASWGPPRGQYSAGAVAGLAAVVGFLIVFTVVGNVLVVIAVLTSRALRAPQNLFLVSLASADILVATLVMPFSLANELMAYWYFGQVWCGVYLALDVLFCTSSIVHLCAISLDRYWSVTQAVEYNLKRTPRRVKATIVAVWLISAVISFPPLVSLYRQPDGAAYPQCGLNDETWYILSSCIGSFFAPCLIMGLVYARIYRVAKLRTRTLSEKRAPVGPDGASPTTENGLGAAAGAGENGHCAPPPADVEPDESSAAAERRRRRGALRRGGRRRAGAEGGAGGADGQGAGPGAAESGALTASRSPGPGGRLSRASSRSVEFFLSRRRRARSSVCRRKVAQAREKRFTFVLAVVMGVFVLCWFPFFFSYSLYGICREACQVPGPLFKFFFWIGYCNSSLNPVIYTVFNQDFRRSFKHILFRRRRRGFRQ

[7] = inhibitors of Sendai virus-induced IRF3 signaling, primary screen, TLR/RLR signaling modifier project, cell-based, Sendai virus stimulus, luciferase, 10K MLSCN set (AID 602276;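 active = inhibition at or above 50% at 10 µM; inactive = inhibition below 50%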;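 note: firefly luciferase from ISG56 promoter only with Renilla not read in this screen; 0% = Sendai virus plus DMSO and 100% = medium plus DMSO without virus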); conditions: HEK293 RL24 IRF3 luciferase reporter, at 10 µM, stronger effect = higher value
[8] = inhibitors of poly I:C-induced TLR3 signaling, primary screen, cell-based, poly I:C stimulus, luciferase, 10K MLSCN set (AID 602277;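 active = inhibition of the reporter signal at or above 50%; inactive = inhibition below 50%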); conditions: HEK293-TLR3 RL24 IRF3 luciferase reporter, at 10 µM, stronger effect = higher value

SMILES | cell count [1] | inhibition [1] | inhibition of aggregation [2] | nuclei count [2] [%] | inhibition [3] | nuclei count [3] [%] | fluorescence slope [4] | NADPH fluorescence slope [5] | slope [6] | inhibition [7] | inhibition [8]
CN1C(=O)CCC1(O)c1ccccc1 (centres undefined) | 565 | -9.2% (inactive) | 18.6% (inactive) | 54.1 | -51.3% (inactive) | 103 | -0.392 (inactive) | 1.8e-06 (inactive) | 0.00341 (inactive) | 11.4% (inactive) | 38.2% (inactive)
CCN1C(=O)c2cccc3c(NC(=O)c4ccc5c(c4)OCCO5)ccc1c23 | 563 | 0.5% (inactive) | 4.6% (inactive) | 87.1 | 18% (inactive) | 90.9 | -0.48 (inactive) | -5.7e-06 (inactive) | -0.00194 (inactive) | 7.48% (inactive) | 17% (inactive)
C/C=C/c1ccc(OCCn2cncn2)c(OC)c1 | 746 | -6.6% (inactive) | -27.6% (inactive) | 132 | -73.8% (inactive) | 120 | -0.519 (inactive) | 3.6e-05 (inactive) | 0.00659 (inactive) | -19.9% (inactive) | 2% (inactive)
CCCC1(CCC)NC(=O)NC1=O | 548 | -3.3% (inactive) | -41.1% (inactive) | 65.5 | -34.4% (inactive) | 107 | -0.491 (inactive) | -4.7e-05 (inactive) | 0.00587 (inactive) | 6.49% (inactive) | 14.1% (inactive)
N#Cc1nc(COc2ccccc2)oc1NCCCn1ccnc1 | 371 | 5.2% (inactive) | 0.8% (inactive) | 95.5 | 6.7% (inactive) | 90.9 | -0.629 (inactive) | -1.3e-05 (inactive) | 0.00641 (inactive) | -11.6% (inactive) | -1.22% (inactive)
Cc1cccc(C2CC(c3ccc(Cl)cc3)Nc3nc(N)nn32)c1 (centres undefined) | 598 | -2.4% (inactive) | 18.5% (inactive) | 58.9 | -0.5% (inactive) | 102 | -0.525 (inactive) | -4.5e-05 (inactive) | 0.00816 (inactive) | 4.61% (inactive) | 25.1% (inactive)
COc1ccccc1-n1c(=O)[nH]c2c(C(N)=O)nc(CC(C)C)nc21 | 809 | -0.5% (inactive) | -23.3% (inactive) | 105 | 2.2% (inactive) | 117 | -0.58 (inactive) | -3e-05 (inactive) | 0.00821 (inactive) | 13% (inactive) | 32.3% (inactive)
O=C(Nc1ccccc1C(=O)N1CCOCC1)C1CCC(=O)N1C1CCCC1 (centres undefined) | 229 | 14.7% (inactive) | 8.7% (inactive) | 79.1 | -48.2% (inactive) | 110 | -0.425 (inactive) | -4.5e-05 (inactive) | 0.00481 (inactive) | 4.86% (inactive) | 7.23% (inactive)
Cc1ccc(-c2noc(CN3CCN(c4ccccc4F)CC3)n2)cc1 | 468 | -2.6% (inactive) | -0.3% (inactive) | 84.1 | -30.6% (inactive) | 101 | -0.556 (inactive) | -3.7e-05 (inactive) | 0.00746 (inactive) | 14.7% (inactive) | 39% (inactive)
COCc1ccccc1Cn1cnc2c1c(=O)n(C)c(=O)n2C | 346 | 2% (inactive) | -1.8% (inactive) | 107 | 25.6% (inactive) | 112 | -0.469 (inactive) | -3.6e-05 (inactive) | 0.00626 (inactive) | 2.14% (inactive) | 12.6% (inactive)
O=C(OCCN1C(=O)c2ccccc2C1=O)c1ccc(S(=O)(=O)N2CCCCCC2)cc1 | 390 | -9.2% (inactive) | -7.2% (inactive) | 95.1 | -10.3% (inactive) | 108 | -0.605 (inactive) | -2.9e-05 (inactive) | 0.00625 (inactive) | 19.6% (inactive) | 12.1% (inactive)
CC1(C)CC(CCNC(=O)c2ccco2)CC(C)(C)N1 | 387 | 2.3% (inactive) | 1.2% (inactive) | 86.4 | -91.3% (inactive) | 81.4 | -0.473 (inactive) | -1.8e-05 (inactive) | 0.00616 (inactive) | 12% (inactive) | 12.3% (inactive)
CCC(C)c1ccc(NC(=O)c2cccnc2)cc1 (centres undefined) | 393 | 18% (inactive) | 2.8% (inactive) | 113 | -48.5% (inactive) | 130 | -0.395 (inactive) | 3e-05 (inactive) | 0.00669 (inactive) | -47.8% (inactive) | -142% (inactive)
CC(=O)c1c(C)nn(C(C)CC(=O)O)c1C (centres undefined) | 784 | -12.6% (inactive) | 5.2% (inactive) | 114 | -27.1% (inactive) | 99 | -0.509 (inactive) | -2.6e-05 (inactive) | 0.00713 (inactive) | 8.2% (inactive) | 19.7% (inactive)
C/C(=N\O)C(=O)C(CN1CCCCC1)CN1CCCCC1 | 386 | 0.5% (inactive) | -0.1% (inactive) | 89.2 | -144% (inactive) | 98.1 | -0.437 (inactive) | 1.9e-05 (inactive) | 0.00389 (inactive) | -5.16% (inactive) | 25.3% (inactive)
Cc1cc2oc(=O)cc(C)c2c(=O)o1 | 411 | -15.8% (inactive) | -0.8% (inactive) | 105 | -2.6% (inactive) | 115 | -0.391 (inactive) | 3.6e-05 (inactive) | 0.00528 (inactive) | -5.14% (inactive) | -17.4% (inactive)
CC(NC(=O)C1CC1)C(c1cccs1)N1CCN(c2ccccc2)CC1 (centres undefined) | 884 | 4.2% (inactive) | -7.2% (inactive) | 100 | -17.3% (inactive) | 116 | -0.495 (inactive) | -3e-05 (inactive) | 0.00607 (inactive) | 6.3% (inactive) | 23.6% (inactive)
O=C(NCc1nnc(SCC(=O)N2CCC(Cc3ccccc3)CC2)o1)c1ccccc1F | 574 | -0.4% (inactive) | 4.4% (inactive) | 112 | 5.1% (inactive) | 110 | -0.549 (inactive) | -5.6e-05 (inactive) | 0.00657 (inactive) | -4.5% (inactive) | 8.45% (inactive)
Cc1ccccc1-c1nc(CS(=O)(=O)CC(=O)NCc2ccc3c(c2)OCO3)c(C)o1 | 676 | -0.6% (inactive) | -60.8% (inactive) | 115 | -6.5% (inactive) | 110 | -0.497 (inactive) | -2.5e-05 (inactive) | 0.0071 (inactive) | 24.2% (inactive) | 17% (inactive)
